# Laboratory results reported in PubChem BioAssay AID1159580 (chemical genetic matrix, 2015).
# The campaign covered roughly 5,500 compounds. About 2,000 (36%) were called active. About 18% were inconclusive and are not listed. The list shows a part of the results. Values without a mark were called inactive. Cut-off read from the data, not from the text of the source: active = normalized growth mostly below about 0.91 (no sharp cut-off); inconclusive = no clear call, values can overlap the other calls; inactive = mostly above about 0.92.
# Experiment: chemical genetic growth profiling, strain panel (AID 1159580);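 note: tested at 20 µM; growth read once vehicle control cultures reached saturation at 30 °C; 1 = growth at the plate median or of vehicle wells; lower values mean less growth of the strain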
# Settings: growth OD
# [1] = S. cerevisiae deletion strains, locus YDL101C, strain DUN1, hits give low values
# [2] = S. cerevisiae deletion strains, locus YHR030C, strain SLT2, hits give low values
compound,measurement,setting,value
CCCCCCCCCCCC(=O)NOC(=O)c1c(-c2c(Cl)cccc2Cl)noc1C,normalized growth,"S. cerevisiae deletion strains, locus YAR019C, strain CDC15, hits give low values",0.984
same,normalized growth,"S. cerevisiae deletion strains, locus YBL105C, strain PKC1, hits give low values",0.986
same,normalized growth,"S. cerevisiae deletion strains, locus YBR135W, strain CKS1, hits give low values",0.984
same,normalized growth,"S. cerevisiae deletion strains, locus YBR136W, strain MEC1, hits give low values",0.985
same,normalized growth,"S. cerevisiae deletion strains, locus YBR160W, strain CDC28, hits give low values",0.998
same,normalized growth,"S. cerevisiae deletion strains, locus YDL017W, strain CDC7, hits give low values",0.986
same,normalized growth,"S. cerevisiae deletion strains, locus YDL028C, strain MPS1, hits give low values",0.988
same,normalized growth,[1],0.999
same,normalized growth,"S. cerevisiae deletion strains, locus YDL108W, strain KIN28, hits give low values",0.982
same,normalized growth,"S. cerevisiae deletion strains, locus YDL132W, strain cdc53, hits give low values",0.986
same,normalized growth,"S. cerevisiae deletion strains, locus YDL214C, strain PRR2, hits give low values",0.948
same,normalized growth,"S. cerevisiae deletion strains, locus YDR052C, strain DBF4, hits give low values",0.997
same,normalized growth,"S. cerevisiae deletion strains, locus YDR054C, strain cdc34, hits give low values",0.988
same,normalized growth,"S. cerevisiae deletion strains, locus YDR226W, strain ADK1, hits give low values",0.981
same,normalized growth,"S. cerevisiae deletion strains, locus YDR477W, strain SNF1, hits give low values",0.818
same,normalized growth,"S. cerevisiae deletion strains, locus YER123W, strain YCK3, hits give low values",0.656
same,normalized growth,"S. cerevisiae deletion strains, locus YER133W, strain GLC7, hits give low values",0.779
same,normalized growth,"S. cerevisiae deletion strains, locus YFL009W, strain cdc4, hits give low values",0.99
same,normalized growth,"S. cerevisiae deletion strains, locus YFL029C, strain CAK1, hits give low values",0.989
same,normalized growth,"S. cerevisiae deletion strains, locus YFR003C, strain YPI1, hits give low values",0.984
same,normalized growth,"S. cerevisiae deletion strains, locus YFR019W, strain FAB1, hits give low values",0.874
same,normalized growth,"S. cerevisiae deletion strains, locus YFR028C, strain CDC14, hits give low values",0.996
same,normalized growth,"S. cerevisiae deletion strains, locus YGR040W, strain KSS1, hits give low values",0.838
same,normalized growth,"S. cerevisiae deletion strains, locus YGR052W, strain FMP48, hits give low values",0.641
same,normalized growth,"S. cerevisiae deletion strains, locus YGR092W, strain DBF2, hits give low values",0.586
same,normalized growth,[2],0.139 (active)
same,normalized growth,"S. cerevisiae deletion strains, locus YHR079C, strain IRE1, hits give low values",0.139 (active)
same,normalized growth,"S. cerevisiae deletion strains, locus YHR082C, strain KSP1, hits give low values",0.9
same,normalized growth,"S. cerevisiae deletion strains, locus YHR205W, strain SCH9, hits give low values",0.586
same,normalized growth,"S. cerevisiae deletion strains, locus YIL147C, strain SLN1, hits give low values",0.984
same,normalized growth,"S. cerevisiae deletion strains, locus YJL095W, strain BCK1, hits give low values",0.117 (active)
same,normalized growth,"S. cerevisiae deletion strains, locus YJL128C, strain PBS2, hits give low values",1
same,normalized growth,"S. cerevisiae deletion strains, locus YJL157C, strain FAR1, hits give low values",0.909
same,normalized growth,"S. cerevisiae deletion strains, locus YJR016C, strain ILV3, hits give low values",0.984
same,normalized growth,"S. cerevisiae deletion strains, locus YJR066W, strain TOR1 (second series), hits give low values",0.451 (active)
same,normalized growth,"S. cerevisiae deletion strains, locus YJR066W, strain TOR1, hits give low values",0.583
same,normalized growth,"S. cerevisiae deletion strains, locus YKL048C, strain ELM1, hits give low values",0.995
same,normalized growth,"S. cerevisiae deletion strains, locus YKL067W, strain YNK1, hits give low values",0.944
same,normalized growth,"S. cerevisiae deletion strains, locus YKL101W, strain HSL1, hits give low values",0.961
same,normalized growth,"S. cerevisiae deletion strains, locus YKL193C, strain SDS22, hits give low values",0.979
same,normalized growth,"S. cerevisiae deletion strains, locus YKL203C, strain TOR2, hits give low values",0.66 (active)
same,normalized growth,"S. cerevisiae deletion strains, locus YLR113W, strain HOG1, hits give low values",0.415 (active)
same,normalized growth,"S. cerevisiae deletion strains, locus YLR133W, strain CKI1, hits give low values",0.905
same,normalized growth,"S. cerevisiae deletion strains, locus YLR403W, strain SFP1, hits give low values",0.553 (active)
same,normalized growth,"S. cerevisiae deletion strains, locus YML070W, strain DAK1, hits give low values",0.692
same,normalized growth,"S. cerevisiae deletion strains, locus YMR001C, strain CDC5, hits give low values",0.982
same,normalized growth,"S. cerevisiae deletion strains, locus YMR205C, strain PFK2 (second series), hits give low values",0.935
same,normalized growth,"S. cerevisiae deletion strains, locus YMR277W, strain FCP1, hits give low values",0.977
same,normalized growth,"S. cerevisiae deletion strains, locus YNL006W, strain LST8, hits give low values",0.992
same,normalized growth,"S. cerevisiae deletion strains, locus YNL020C, strain ARK1, hits give low values",0.915
same,normalized growth,"S. cerevisiae deletion strains, locus YNL161W, strain CBK1, hits give low values",0.992
same,normalized growth,"S. cerevisiae deletion strains, locus YNL183C, strain NPR1, hits give low values",0.571 (active)
same,normalized growth,"S. cerevisiae deletion strains, locus YNL207W, strain RIO2, hits give low values",0.966
same,normalized growth,"S. cerevisiae deletion strains, locus YNL222W, strain SSU72, hits give low values",0.988
same,normalized growth,"S. cerevisiae deletion strains, locus YNL307C, strain MCK1 (second series), hits give low values",0.69
same,normalized growth,"S. cerevisiae deletion strains, locus YOL078W, strain AVO1, hits give low values",0.98
same,normalized growth,"S. cerevisiae deletion strains, locus YOL136C, strain PFK27, hits give low values",0.867
same,normalized growth,"S. cerevisiae deletion strains, locus YOR061W, strain CKA2, hits give low values",0.886
same,normalized growth,"S. cerevisiae deletion strains, locus YOR119C, strain RIO1, hits give low values",0.578 (active)
same,normalized growth,"S. cerevisiae deletion strains, locus YOR231W, strain MKK1, hits give low values",0.689
same,normalized growth,"S. cerevisiae deletion strains, locus YOR329C, strain SCD5, hits give low values",0.991
same,normalized growth,"S. cerevisiae deletion strains, locus YPL031C, strain PHO85, hits give low values",0.795
same,normalized growth,"S. cerevisiae deletion strains, locus YPL153C, strain RAD53, hits give low values",0.533 (active)
same,normalized growth,"S. cerevisiae deletion strains, locus YPL204W, strain HRR25, hits give low values",0.63 (active)
same,normalized growth,"S. cerevisiae deletion strains, locus YPL209C, strain IPL1, hits give low values",0.991
same,normalized growth,"S. cerevisiae deletion strains, locus YPL256C, strain CLN2, hits give low values",0.697 (active)
same,normalized growth,"S. cerevisiae deletion strains, locus YPR025C, strain CCL1, hits give low values",0.993
same,normalized growth,"S. cerevisiae deletion strains, locus YPR106W, strain ISR1, hits give low values",1
same,normalized growth,"S. cerevisiae deletion strains, locus YPR111W, strain DBF20, hits give low values",1.01
same,normalized growth,"S. cerevisiae deletion strains, strain NNK1, hits give low values",0.996
same,normalized growth,"S. cerevisiae deletion strains, strain TSCII, hits give low values",0.991
COC(=O)c1c(-c2c(Cl)cccc2Cl)noc1NC(=O)NN1CCCCC1,normalized growth,"S. cerevisiae deletion strains, locus YAL013W, strain DEP1, hits give low values",1.02
same,normalized growth,"S. cerevisiae deletion strains, locus YBR229C, strain ROT2, hits give low values",1.02
same,normalized growth,"S. cerevisiae deletion strains, locus YCL061C, strain MRC1, hits give low values",1.01
same,normalized growth,[1],1.01
same,normalized growth,"S. cerevisiae deletion strains, locus YDL134C, strain PPH21, hits give low values",0.993
same,normalized growth,"S. cerevisiae deletion strains, locus YDR150W, strain NUM1, hits give low values",0.993
same,normalized growth,"S. cerevisiae deletion strains, locus YEL061C, strain CIN8, hits give low values",1
same,normalized growth,"S. cerevisiae deletion strains, locus YGR078C, strain PAC10, hits give low values",1.03
same,normalized growth,"S. cerevisiae deletion strains, locus YGR229C, strain SMI1, hits give low values",1
same,normalized growth,[2],0.973
same,normalized growth,"S. cerevisiae deletion strains, locus YHR087W, strain rtc3, hits give low values",1.03
same,normalized growth,"S. cerevisiae deletion strains, locus YJL187C, strain SWE1, hits give low values",1.01
same,normalized growth,"S. cerevisiae deletion strains, locus YJR043C, strain POL32, hits give low values",1.01
same,normalized growth,"S. cerevisiae deletion strains, locus YJR075W, strain HOC1, hits give low values",1.02
same,normalized growth,"S. cerevisiae deletion strains, locus YKL190W, strain CNB1, hits give low values",1
same,normalized growth,"S. cerevisiae deletion strains, locus YLR039C, strain RIC1, hits give low values",0.963
same,normalized growth,"S. cerevisiae deletion strains, locus YLR058C, strain SHM2 (second series), hits give low values",1.01
same,normalized growth,"S. cerevisiae deletion strains, locus YLR085C, strain ARP6, hits give low values",0.992
same,normalized growth,"S. cerevisiae deletion strains, locus YLR262C, strain YPT6, hits give low values",0.977
same,normalized growth,"S. cerevisiae deletion strains, locus YML094W, strain GIM5, hits give low values",1.04
same,normalized growth,"S. cerevisiae deletion strains, locus YMR219W, strain ESC1, hits give low values",1.01
same,normalized growth,"S. cerevisiae deletion strains, locus YMR263W, strain SAP30, hits give low values",1
same,normalized growth,"S. cerevisiae deletion strains, locus YMR307W, strain GAS1, hits give low values",1
same,normalized growth,"S. cerevisiae deletion strains, locus YNL153C, strain GIM3, hits give low values",1.01
same,normalized growth,"S. cerevisiae deletion strains, locus YNL298W, strain CLA4 (second series), hits give low values",1
same,normalized growth,"S. cerevisiae deletion strains, locus YNL322C, strain KRE1, hits give low values",1.01
same,normalized growth,"S. cerevisiae deletion strains, locus YNR030W, strain Alg12, hits give low values",0.987
same,normalized growth,"S. cerevisiae deletion strains, locus YOL006C, strain TOP1, hits give low values",1.05
same,normalized growth,"S. cerevisiae deletion strains, locus YPL055C, strain LGE1, hits give low values",1.01
same,normalized growth,"S. cerevisiae deletion strains, locus YPL241C, strain CIN2, hits give low values",0.911
same,normalized growth,"S. cerevisiae deletion strains, locus YPR135W, strain CTF4, hits give low values",0.969
same,normalized growth,"S. cerevisiae strains, strain wild type, hits give low values",0.999
